Data on three compounds can be found in ChEMBL document CHEMBL1961873, “Compounds: GSK PKIS; Assays: Nanosyn kinase panel” (2012).

The target of test [1] is Ribosomal protein S6 kinase alpha-6 (Homo sapiens) (UniProt Q9UK32). As to conditions: at 1 µM.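 Note: each value is a mean inhibition of RSK4 from a GSK PKIS panel screen.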
In test [2] the target is T1, Serine/threonine-protein kinase Sgk1 (Homo sapiens) (UniProt O00141).
T1 sequence (whole entry): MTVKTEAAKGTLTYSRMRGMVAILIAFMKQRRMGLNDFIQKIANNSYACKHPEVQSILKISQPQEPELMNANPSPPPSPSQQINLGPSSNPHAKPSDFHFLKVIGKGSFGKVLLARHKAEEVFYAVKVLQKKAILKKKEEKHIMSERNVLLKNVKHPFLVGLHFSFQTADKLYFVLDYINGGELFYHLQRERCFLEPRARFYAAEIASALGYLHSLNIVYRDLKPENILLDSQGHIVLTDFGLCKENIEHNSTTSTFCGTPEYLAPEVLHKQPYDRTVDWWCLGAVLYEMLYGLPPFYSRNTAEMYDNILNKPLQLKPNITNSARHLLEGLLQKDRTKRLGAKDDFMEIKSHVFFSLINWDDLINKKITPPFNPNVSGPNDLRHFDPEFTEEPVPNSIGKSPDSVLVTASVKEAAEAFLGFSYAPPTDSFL
As to conditions: at 0.1 µM.

Test [3] concerns the target T1, Serine/threonine-protein kinase Sgk1 (Homo sapiens). The conditions noted are these: at 1 µM.
Test [4] has as its target T2, Serine/threonine-protein kinase Sgk2 (Homo sapiens) (UniProt Q9HBY8).
T2 sequence (whole entry): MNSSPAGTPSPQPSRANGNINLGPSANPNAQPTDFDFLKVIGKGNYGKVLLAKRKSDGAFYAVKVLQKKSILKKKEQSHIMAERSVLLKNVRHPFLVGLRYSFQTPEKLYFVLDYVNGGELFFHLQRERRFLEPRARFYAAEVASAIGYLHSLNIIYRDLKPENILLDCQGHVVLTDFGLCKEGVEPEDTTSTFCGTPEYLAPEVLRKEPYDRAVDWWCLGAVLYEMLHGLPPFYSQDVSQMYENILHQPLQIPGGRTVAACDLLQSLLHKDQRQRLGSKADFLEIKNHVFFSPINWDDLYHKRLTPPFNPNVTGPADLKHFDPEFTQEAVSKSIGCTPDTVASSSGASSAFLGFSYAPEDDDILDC
The conditions noted are these: at 0.1 µM.

Test [5] addresses T2, Serine/threonine-protein kinase Sgk2 (Homo sapiens). As to conditions: at 1 µM.
Test [6] has as its target T3, Serine/threonine-protein kinase Sgk3 (Homo sapiens) (UniProt Q96BR1).
T3 sequence (whole entry): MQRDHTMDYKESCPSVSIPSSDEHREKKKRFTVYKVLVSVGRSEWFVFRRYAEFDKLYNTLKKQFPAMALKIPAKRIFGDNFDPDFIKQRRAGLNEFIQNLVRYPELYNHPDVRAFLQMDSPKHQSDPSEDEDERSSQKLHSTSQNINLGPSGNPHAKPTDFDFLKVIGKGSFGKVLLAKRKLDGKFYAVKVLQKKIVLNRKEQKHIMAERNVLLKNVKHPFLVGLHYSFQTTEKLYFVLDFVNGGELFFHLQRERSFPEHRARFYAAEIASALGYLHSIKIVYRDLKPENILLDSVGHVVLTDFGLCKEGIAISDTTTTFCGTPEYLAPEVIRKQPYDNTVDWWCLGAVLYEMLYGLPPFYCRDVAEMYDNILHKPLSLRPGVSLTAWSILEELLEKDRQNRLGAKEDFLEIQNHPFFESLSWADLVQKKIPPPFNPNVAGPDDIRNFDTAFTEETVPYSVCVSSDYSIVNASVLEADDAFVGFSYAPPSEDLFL
As to conditions: at 0.1 µM.

In test [7] the target is T3, Serine/threonine-protein kinase Sgk3 (Homo sapiens). The conditions noted are these: at 1 µM.
Test [8] addresses 5'-AMP-activated protein kinase catalytic subunit alpha-1 (Homo sapiens) (UniProt Q13131). As to conditions: at 0.1 µM.
Test [9] shares this target. The conditions noted are these: at 1 µM.
The target of test [10] is 5'-AMP-activated protein kinase catalytic subunit alpha-2 (Homo sapiens) (UniProt P54646). As to conditions: at 0.1 µM.
For test [11] the target is unchanged. As to conditions: at 1 µM.
Test [12] has as its target T4, NUAK family SNF1-like kinase 1 (Homo sapiens) (UniProt O60285).
T4 sequence (whole entry): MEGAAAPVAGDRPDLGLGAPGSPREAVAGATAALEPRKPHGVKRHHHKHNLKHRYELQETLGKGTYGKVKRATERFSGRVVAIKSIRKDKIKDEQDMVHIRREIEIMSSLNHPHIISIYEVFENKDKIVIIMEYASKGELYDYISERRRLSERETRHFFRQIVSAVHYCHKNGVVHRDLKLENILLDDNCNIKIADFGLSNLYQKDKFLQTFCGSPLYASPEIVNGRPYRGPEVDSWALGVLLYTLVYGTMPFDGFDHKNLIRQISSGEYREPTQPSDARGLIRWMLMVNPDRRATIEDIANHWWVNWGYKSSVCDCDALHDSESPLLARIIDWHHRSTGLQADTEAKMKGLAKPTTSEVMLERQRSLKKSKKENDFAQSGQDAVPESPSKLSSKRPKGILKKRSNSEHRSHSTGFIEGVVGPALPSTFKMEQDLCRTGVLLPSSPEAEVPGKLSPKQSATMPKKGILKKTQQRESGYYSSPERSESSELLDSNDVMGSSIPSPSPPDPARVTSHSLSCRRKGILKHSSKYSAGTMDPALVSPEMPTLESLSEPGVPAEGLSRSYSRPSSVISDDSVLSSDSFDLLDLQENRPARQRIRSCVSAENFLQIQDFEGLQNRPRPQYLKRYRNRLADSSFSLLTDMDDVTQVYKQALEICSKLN
The conditions noted are these: at 0.1 µM.

Test [13] addresses T4, NUAK family SNF1-like kinase 1 (Homo sapiens). As to conditions: at 1 µM.
For test [14], the target named is T5, Serine/threonine-protein kinase BRSK1 (Homo sapiens) (UniProt Q8TDC3).
T5 sequence (whole entry): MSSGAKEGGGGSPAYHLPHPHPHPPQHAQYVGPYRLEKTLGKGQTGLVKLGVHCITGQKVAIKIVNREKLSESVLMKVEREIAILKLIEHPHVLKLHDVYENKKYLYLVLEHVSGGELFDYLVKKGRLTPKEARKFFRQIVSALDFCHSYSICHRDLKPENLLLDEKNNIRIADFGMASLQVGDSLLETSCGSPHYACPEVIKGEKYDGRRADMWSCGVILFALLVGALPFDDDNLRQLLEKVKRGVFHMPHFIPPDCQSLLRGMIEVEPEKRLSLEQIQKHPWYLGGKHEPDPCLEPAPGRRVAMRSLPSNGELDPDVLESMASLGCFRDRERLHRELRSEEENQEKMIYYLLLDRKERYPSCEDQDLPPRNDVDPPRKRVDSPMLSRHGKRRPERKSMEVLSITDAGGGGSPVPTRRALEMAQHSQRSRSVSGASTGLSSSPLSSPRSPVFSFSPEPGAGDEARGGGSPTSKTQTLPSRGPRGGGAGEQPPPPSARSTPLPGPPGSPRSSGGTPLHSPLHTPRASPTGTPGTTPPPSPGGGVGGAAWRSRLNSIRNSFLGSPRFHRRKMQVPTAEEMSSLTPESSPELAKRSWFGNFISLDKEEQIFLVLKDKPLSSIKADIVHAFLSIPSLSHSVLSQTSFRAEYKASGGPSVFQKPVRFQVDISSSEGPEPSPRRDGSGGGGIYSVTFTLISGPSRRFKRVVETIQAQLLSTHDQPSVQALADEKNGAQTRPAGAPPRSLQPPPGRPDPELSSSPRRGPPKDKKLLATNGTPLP
As to conditions: at 0.1 µM.

Test [15] has as its target T5, Serine/threonine-protein kinase BRSK1 (Homo sapiens). The conditions noted are these: at 1 µM.
Test [16] concerns the target T6, Serine/threonine-protein kinase BRSK2 (Homo sapiens) (UniProt Q8IWQ3).
T6 sequence (whole entry): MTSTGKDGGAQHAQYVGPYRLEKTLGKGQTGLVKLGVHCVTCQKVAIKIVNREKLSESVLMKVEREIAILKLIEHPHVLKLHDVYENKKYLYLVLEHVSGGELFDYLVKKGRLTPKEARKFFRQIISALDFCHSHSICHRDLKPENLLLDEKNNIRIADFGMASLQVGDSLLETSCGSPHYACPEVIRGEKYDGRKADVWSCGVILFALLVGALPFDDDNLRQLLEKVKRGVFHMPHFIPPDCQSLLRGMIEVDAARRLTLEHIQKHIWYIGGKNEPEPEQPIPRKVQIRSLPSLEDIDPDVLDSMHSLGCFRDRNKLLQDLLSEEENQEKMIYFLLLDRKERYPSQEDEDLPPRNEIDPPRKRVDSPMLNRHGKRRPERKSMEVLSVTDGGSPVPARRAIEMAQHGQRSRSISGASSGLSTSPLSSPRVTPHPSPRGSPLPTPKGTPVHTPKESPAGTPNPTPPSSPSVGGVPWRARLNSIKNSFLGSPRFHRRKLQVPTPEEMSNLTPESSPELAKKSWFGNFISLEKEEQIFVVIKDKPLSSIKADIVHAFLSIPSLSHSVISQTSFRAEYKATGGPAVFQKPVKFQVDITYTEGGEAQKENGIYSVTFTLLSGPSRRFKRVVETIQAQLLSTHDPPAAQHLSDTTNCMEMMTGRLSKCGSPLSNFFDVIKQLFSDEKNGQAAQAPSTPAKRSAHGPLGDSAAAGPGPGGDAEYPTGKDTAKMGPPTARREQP
The conditions noted are these: at 0.1 µM.

Test [17] deals with T6, Serine/threonine-protein kinase BRSK2 (Homo sapiens). The conditions noted are these: at 1 µM.
The target in test [18] is Calcium/calmodulin-dependent protein kinase type 1D (Homo sapiens) (UniProt Q8IU85). The conditions noted are these: at 0.1 µM.
Test [19] has the same target. The conditions noted are these: at 1 µM.
Test [20] deals with Calcium/calmodulin-dependent protein kinase type II subunit alpha (Homo sapiens) (UniProt Q9UQM7). The conditions noted are these: at 0.1 µM.
Chain of Calcium/calmodulin-dependent protein kinase type II subunit alpha (Homo sapiens) (Q9UQM7 whole entry): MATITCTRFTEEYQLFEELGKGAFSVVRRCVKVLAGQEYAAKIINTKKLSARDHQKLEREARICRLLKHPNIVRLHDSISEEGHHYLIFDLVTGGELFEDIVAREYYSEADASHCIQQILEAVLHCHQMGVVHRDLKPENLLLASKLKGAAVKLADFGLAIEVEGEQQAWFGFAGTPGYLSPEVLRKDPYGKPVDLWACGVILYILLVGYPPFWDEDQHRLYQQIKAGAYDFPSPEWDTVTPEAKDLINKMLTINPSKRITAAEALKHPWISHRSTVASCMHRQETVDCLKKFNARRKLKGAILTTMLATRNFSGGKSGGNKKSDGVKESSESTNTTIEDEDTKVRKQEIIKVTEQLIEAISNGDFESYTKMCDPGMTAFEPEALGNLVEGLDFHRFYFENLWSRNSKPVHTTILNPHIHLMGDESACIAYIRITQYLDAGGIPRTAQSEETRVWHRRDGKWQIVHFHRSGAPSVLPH

Chain of 5'-AMP-activated protein kinase catalytic subunit alpha-2 (Homo sapiens) (P54646 whole entry, looked up): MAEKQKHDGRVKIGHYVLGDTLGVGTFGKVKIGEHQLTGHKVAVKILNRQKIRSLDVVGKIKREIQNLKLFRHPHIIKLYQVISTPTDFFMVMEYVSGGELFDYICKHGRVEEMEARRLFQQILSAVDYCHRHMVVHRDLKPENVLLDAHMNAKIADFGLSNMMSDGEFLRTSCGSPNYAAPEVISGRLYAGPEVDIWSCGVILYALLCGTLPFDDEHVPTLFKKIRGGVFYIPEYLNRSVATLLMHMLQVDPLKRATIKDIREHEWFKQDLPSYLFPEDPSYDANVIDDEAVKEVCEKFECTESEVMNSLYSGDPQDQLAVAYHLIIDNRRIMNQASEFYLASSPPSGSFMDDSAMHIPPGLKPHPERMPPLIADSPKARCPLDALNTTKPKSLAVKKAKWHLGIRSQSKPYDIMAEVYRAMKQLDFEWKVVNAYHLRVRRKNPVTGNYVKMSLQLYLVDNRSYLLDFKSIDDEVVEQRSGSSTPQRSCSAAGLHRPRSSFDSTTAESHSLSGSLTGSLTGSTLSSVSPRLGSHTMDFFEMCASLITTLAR
Chain of Calcium/calmodulin-dependent protein kinase type 1D (Homo sapiens) (Q8IU85 whole entry, looked up): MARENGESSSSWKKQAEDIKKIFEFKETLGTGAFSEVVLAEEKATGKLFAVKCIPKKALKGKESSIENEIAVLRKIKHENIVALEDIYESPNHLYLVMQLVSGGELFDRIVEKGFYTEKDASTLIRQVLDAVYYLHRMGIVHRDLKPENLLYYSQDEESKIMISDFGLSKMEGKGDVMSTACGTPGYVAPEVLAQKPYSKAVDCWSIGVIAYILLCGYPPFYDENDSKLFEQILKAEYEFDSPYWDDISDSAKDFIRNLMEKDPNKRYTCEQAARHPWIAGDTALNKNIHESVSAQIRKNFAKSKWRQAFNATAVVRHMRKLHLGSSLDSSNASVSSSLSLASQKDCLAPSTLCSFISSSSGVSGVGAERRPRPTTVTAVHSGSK
Chain of Ribosomal protein S6 kinase alpha-6 (Homo sapiens) (Q9UK32 whole entry): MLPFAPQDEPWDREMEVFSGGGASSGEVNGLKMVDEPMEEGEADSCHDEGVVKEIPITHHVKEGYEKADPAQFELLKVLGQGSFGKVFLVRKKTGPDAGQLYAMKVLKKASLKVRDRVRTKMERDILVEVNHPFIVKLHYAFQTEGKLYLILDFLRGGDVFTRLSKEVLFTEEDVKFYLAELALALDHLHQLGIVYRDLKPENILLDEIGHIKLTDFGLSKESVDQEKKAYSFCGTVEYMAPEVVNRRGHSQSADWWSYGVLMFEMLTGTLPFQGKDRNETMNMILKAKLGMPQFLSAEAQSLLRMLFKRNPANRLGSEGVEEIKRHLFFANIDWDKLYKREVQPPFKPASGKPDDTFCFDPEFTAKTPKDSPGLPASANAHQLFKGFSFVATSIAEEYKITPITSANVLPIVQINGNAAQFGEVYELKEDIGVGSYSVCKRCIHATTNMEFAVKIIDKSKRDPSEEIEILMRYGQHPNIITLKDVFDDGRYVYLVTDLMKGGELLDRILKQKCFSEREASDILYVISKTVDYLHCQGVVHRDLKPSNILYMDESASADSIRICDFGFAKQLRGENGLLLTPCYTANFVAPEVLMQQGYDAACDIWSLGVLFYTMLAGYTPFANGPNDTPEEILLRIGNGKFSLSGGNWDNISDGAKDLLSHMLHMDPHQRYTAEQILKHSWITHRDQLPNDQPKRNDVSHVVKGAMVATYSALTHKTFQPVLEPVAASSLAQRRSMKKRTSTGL
Chain of 5'-AMP-activated protein kinase catalytic subunit alpha-1 (Homo sapiens) (Q13131 whole entry, looked up): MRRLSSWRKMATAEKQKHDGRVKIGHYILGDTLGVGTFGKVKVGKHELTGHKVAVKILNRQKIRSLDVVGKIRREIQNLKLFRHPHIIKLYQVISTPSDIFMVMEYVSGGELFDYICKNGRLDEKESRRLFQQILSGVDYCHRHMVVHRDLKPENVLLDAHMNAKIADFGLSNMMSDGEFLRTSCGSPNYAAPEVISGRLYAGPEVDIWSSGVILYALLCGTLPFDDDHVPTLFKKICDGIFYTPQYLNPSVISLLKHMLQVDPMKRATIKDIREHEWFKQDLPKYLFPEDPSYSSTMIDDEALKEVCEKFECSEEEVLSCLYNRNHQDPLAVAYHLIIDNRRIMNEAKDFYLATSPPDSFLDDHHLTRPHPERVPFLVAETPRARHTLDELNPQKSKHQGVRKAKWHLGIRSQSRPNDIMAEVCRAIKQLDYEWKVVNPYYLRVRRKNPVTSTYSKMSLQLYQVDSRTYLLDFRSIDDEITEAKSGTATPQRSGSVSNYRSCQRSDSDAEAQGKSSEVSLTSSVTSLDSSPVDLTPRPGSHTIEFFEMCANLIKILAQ

As to `COc1ccc2cc(-c3c(-c4ccncc4)nc(-c4ccc([S+](C)[O-])cc4)n3C)ccc2c1` (stereo not given), the inhibition in [1] was 1.25%; in test [2], 1.97%; in test [3], 0.68%; in test [4] it was 2.93%; in test [5], -0.04%; in test [6] it was 2.63%. Moreover, the inhibition turned out to be 4.38% in [7]; 3.11% in test [8]; 1.29% in test [9]; 1.9% in test [10]; 3.34% in [11]; 1.01% in test [12]. Moreover, the inhibition in [13] was 2.13%; in test [14], 1.67%; in [15] it was 3.16%; in test [16], 1.67%; in [17], 0.66%; in test [18], -0.09%. The inhibition in test [19] turned out to be 0.68%; in test [20], 3.34%.
With `Fc1cccc(COc2ccc(Nc3ncnc4sc(-c5cccs5)cc34)cc2Cl)c1`, the inhibition worked out at 0.4% in [1]; 1.05% in test [2]; 0.86% in test [3]; 0.37% in test [4]; 0.66% in [5]; 0.04% in test [6]. For the same compound, the inhibition in [7] is -0.58%; in test [8], 0.51%; in [9], 0.48%; in test [10], 2.89%; in test [11], 0.62%; in [12], 4.02%. The inhibition in [13] was 7.65%; in test [14] it was 0.56%; in [15] it was -0.44%; in test [16], 0.22%; in [17], 1.9%; in test [18], -1.31%. Besides, the figures for the inhibition in test [19] and in test [20] were 0.18% and -3%, respectively.
Take `Cc1cc(O)cc(C)c1/C=C/c1cncc(-c2nn[nH]n2)c1`: the inhibition in [1] was 0.92%; in test [2], 3.17%; in test [3], 2.09%; in test [4], -1.45%; in test [5], 1.25%; in [6] it was 1.96%. In addition, the inhibition in test [7] was determined as 3.83%; in [8], 3.54%; in test [9], 3.56%; in test [10], 3.69%; in [11], 4.51%; in test [12], 3.07%. Also, the inhibition amounted to 5.08% in [13]; 3.46% in test [14]; 19.2% in test [15]; 2.49% in test [16]; 13.2% in test [17]; 0.18% in test [18]. Also, the results for the inhibition in test [19] and in [20] were -0.55% and 6.31%, respectively.

As a reminder, the inhibition is the change of the read-out against control, counted positive when it falls.
